Data: paper PMC6919601, “Identification of Plasmodium dipeptidyl aminopeptidase allosteric inhibitors by high throughput screening” (PLoS ONE, 2019)
The campaign covered roughly 110,000 compounds. About 230 (0.21%) showed an effect of 50% or more. Many of the other results were omitted from the sample, so strong results are more common in it than they were.

Each molecule was assayed against DPAP1 (Plasmodium falciparum, UniProt Q8IIJ9) (assay: primary screen, percent inhibition; read by cleavage of a fluorogenic dipeptide substrate; higher = more effect of the substance).
Chain of DPAP1 (Q8IIJ9 whole entry, looked up): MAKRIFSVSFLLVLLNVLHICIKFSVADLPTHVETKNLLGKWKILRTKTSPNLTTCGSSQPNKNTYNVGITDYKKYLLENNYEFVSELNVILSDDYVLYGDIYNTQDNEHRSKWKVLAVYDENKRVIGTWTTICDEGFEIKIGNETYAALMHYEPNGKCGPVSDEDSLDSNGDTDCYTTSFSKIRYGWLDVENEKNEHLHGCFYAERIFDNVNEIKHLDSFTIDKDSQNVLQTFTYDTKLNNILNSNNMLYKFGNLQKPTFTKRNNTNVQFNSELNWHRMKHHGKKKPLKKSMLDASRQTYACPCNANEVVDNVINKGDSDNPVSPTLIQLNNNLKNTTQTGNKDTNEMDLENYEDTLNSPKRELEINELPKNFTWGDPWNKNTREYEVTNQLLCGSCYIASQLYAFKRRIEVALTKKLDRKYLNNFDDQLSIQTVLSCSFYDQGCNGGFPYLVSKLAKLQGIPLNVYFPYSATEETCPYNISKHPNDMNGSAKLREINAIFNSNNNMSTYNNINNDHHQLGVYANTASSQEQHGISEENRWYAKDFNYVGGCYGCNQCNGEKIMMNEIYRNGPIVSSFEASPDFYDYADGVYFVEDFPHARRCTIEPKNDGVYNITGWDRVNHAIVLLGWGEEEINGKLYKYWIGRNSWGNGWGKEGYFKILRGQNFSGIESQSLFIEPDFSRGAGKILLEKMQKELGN
Set-up: species or system P. falciparum D10 trophozoite lysates; single well
Experimental: HTS was performed in black 384-well plates. The first and last two columns of each plate contained our negative (DMSO) and positive (10 μM JCP410) controls, and the 20 central columns the test compounds at 10 μM. Compounds were first diluted 50-fold into assay buffer (50 mM sodium acetate, 5 mM MgCl2, 10 mM β-mercaptoethanol, and 0.1% CHAPS, pH 5.5) from a 10 mM DMSO stock plates. One microliter of this 200 μM intermediate stock plate was dispensed into the assay plate. […] After 30 min, the reaction was quenched with 20 μL of 0.5 M acetic acid, and the fluorescent intensity measured at 523 nm (λex = 492 nm) using an Analyst HT multimode plate reader (Molecular Devices).
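Note: 30 min substrate incubation versus DMSO and 10 µM JCP410 controls.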

Row | Compound | % Inhibition @ 10 uM [%]
1 | CC1=C(C)CC(C(=O)Nc2cccc(F)c2)C(C(=O)O)C1 (stereo not shown) | -2.22
2 | O=C1C2C=COC2C2c3ccccc3CCC2N1Cc1ccccc1 (stereo not shown) | 0.727
3 | Cc1ccccc1N1C(=O)/C(=C\c2c(C)[nH]c3ccccc23)C(=O)NC1=S | 4.15
4 | N#Cc1c(S)nc2c(c1/C=C/c1ccccc1)CCC2 | 17.3
5 | CC1CCN(S(=O)(=O)c2ccc(NC(=O)C(C)(C)C)cc2)CC1 | -6.17
6 | COc1ccc2c(c1)CCC1C2=NN(/C(C)=C/C(C)=O)C1c1ccc([N+](=O)[O-])cc1 (stereo not shown) | 4.54
7 | CCN1C(=O)C(=CNc2ccc3c(c2)-c2ccccc2C3)C(=O)N(CC)C1=O | -0.996
8 | COc1ccc(C2CC(=O)N3CN(C(C)c4ccccc4)CSC3=C2C#N)cc1OC (stereo not shown) | 28
9 | Cc1cc(C)c2c(=O)n(CC(=O)NCc3ccc4c(c3)OCO4)sc2n1 | 12
10 | N=C(NOC(=O)C12CC3CC(CC(C3)C1)C2)c1ccc(Cl)cc1 | -0.597
11 | CN(C)CC1CSCCC1(O)c1cccc(Cl)c1 (stereo not shown) | -4.54
12 | N#Cc1c(C(F)(F)F)cc(-c2cccs2)nc1SCC(=O)Nc1nccs1 | 0.121
13 | O=c1oc2c(cc(NS(=O)(=O)c3ccc(F)cc3)c3ccccc32)s1 | -2.54
14 | Cc1nc(SCC(N)=O)c(C#N)c(C)c1C | -0.239
15 | Cc1sc2s[n+](CCCS(=O)(=O)O)c(C)c2c1C | -1.33
16 | CN1CSC2=C(C#N)C(c3ccccc3Cl)CC(=O)N2C1 (stereo not shown) | 56.6
17 | O=C(CSC1CC(=O)N(c2cccc(Cl)c2)C1=O)Nc1ccc(F)cc1 (stereo not shown) | 2.13
18 | CCOc1cc(/C=C2/NC(=O)N(CC(=O)Nc3cccc(C)c3)C2=O)cc(Cl)c1O | 2.44
19 | COc1ccc(Br)cc1C1CC(=O)N2CN(C3CCCCC3)CSC2=C1C#N (stereo not shown) | 60.2
20 | CCC(C)N(CCNC(=O)c1c2c(nc3ccccc13)C(=O)N(C1CCCCC1)C2)Cc1ccco1 (stereo not shown) | 2.48
21 | CC1=C(C(=O)Nc2ccc(Br)cc2)C(c2ccc(Cl)cc2)NC(=O)N1 (stereo not shown) | 1.35
22 | CCOc1ccc(C2CC(=O)N3CN(CCc4ccccc4)CSC3=C2C#N)cc1 (stereo not shown) | 71.1
23 | Cc1ccc(C(C)C)c(OCC(O)CN2CC(C)OC(C)C2)c1 (stereo not shown) | -1.15
24 | COc1cc(C(=O)NCc2nnc(SCC(=O)NC3CCCCC3)o2)cc(OC)c1OC | 1.64
25 | COc1ccc(/C(O)=C/C=N/c2ccc3c(c2)OCO3)cc1 | -4.12
26 | CCOc1ccccc1C(=O)Nc1ccc(C(C)=O)cc1 | -7.23

Row | Compound | % Inhibition @ 10 uM [%]
27 | CN(C)CCN(C)C1CCN(Cc2ccccc2)CC1 | 0.162
28 | CC(C)(C)c1cc(-c2ccco2)c(C#N)c(S)n1 | 20.6
29 | N=C(Cc1cccc2ccccc12)NOC(=O)c1cccs1 | 3.66
30 | O=C(Nc1ccccc1)N1CCN(c2ccccc2)CC1 | 1.33
31 | CCN(Cc1ccccc1)C(=O)c1cc2cc3cc(OC)ccc3nc2s1 | 50.3
32 | COc1ccc(-c2ccc(C(=O)N3CCOCC3)cc2)cc1 | 85.3
33 | Cc1ccc2c(c1)-c1onc(C(=O)NCCCOC(C)C)c1CO2 | 1.97
34 | CC1CCN(S(=O)(=O)c2ccc(NC(=O)c3ccc(-c4ccccc4)cc3)cc2)CC1 | 2.13
35 | N#Cc1c(-c2ccccc2)cc(C(F)(F)F)nc1S | 76.9
36 | COC(=O)c1cc2c(C)nn(-c3ccccc3)c2s1 | 4.7
37 | CCC1(C)CC(=O)c2c(ccc3oc(C(=O)NCc4ccco4)c(C)c23)O1 (stereo not shown) | -2.17
38 | CN(C)c1ccc(NC(=O)C23CC4CC(C2)CC(n2cnc(Cl)n2)(C4)C3)cc1 | -0.305
39 | CCn1c2ccc(OC)cc2c2nc3ccccc3nc21 | -3.13
40 | Cc1ccccc1C1CC(=O)N2CN(Cc3ccccc3)CSC2=C1C#N (stereo not shown) | 31.2
41 | COC(=O)C1=NNC2C(=O)N(Cc3ccccc3)C(=O)C12 (stereo not shown) | -0.13
42 | Cc1ccnc(NC(=O)c2ccc(C)c(C)c2)c1 | 2.64
43 | COc1ccc(NC(=O)C2=C(C)NC(=O)NC2c2ccc(Br)cc2)cc1 (stereo not shown) | 57.9
44 | Cc1nc2c(c(C)nn2-c2ccccc2)c(C)c1CCC(=O)NCCC(C)C | 2.57
45 | c1ccc2c(c1)ncn2Cc1nnc2sc(-c3ccc4c(c3)OCCO4)nn12 | 45
46 | Cc1nc2scc(C)n2c(=O)c1S(=O)(=O)N1CCc2ccccc2C1 | -0.984
47 | O=C(NCc1ccc(F)cc1)c1noc2c1COc1ccccc1-2 | 69.7
48 | Cc1cc(C)c(S(=O)(=O)N2CCCc3ccccc32)c(C)c1 | 1.83
49 | CCn1c2ccc(OC)cc2c2nnc(S)nc21 | 79.3
50 | CCCC(=O)n1nc2c3c(cccc31)C(=O)c1ccccc1-2 | -2.75
51 | CCCCn1c2ccc(C)cc2c2nnc(S)nc21 | 61
52 | CC(=O)NCCSc1nc(-c2cccs2)cc(-c2ccc(F)cc2)c1C#N | 5.65
